mHTT-CaM PPI inh: inhibitors of human mutant huntingtin-calmodulin interaction; P42858; AlphaScreen His-mHTT/GST-CaM binding, luminescence; inhibition, % at 15 µM; 190,000 tested, 3.6% active; AID 1671202
Pf apPOL block: Pf-apPOL DNA polymerase inhibition; Recombinant Pf-apPOL, molecular beacon fluorescence, 1.5 h; inhibition, % at 10 µM; 210,000 tested, 0.25% active
Large screens that a line does not name were inactive. Shown are actives, neighbours in structure and some others; about 3.6% of the full set was active somewhere. Cut-off read from the data, not from the text of the source: active = inhibition above about 50%; inactive = the rest.

O=C1c2cccc(N3CCCC3)c2C(=O)c2cccc(Cl)c21	mHTT-CaM PPI inh 65
Cc1ccc2nc(Cl)cc(C)c2c1	none (no result: Pf apPOL block)
CCC(=O)Nc1cccc(NC(=O)c2ccc(F)cc2)c1	none
OC(C#CC1CC1)c1ccco1 (stereo not drawn)	mHTT-CaM PPI inh 100.2
Cc1ccc(C)c(NC(=O)Cc2nc(-c3ccccn3)n[nH]2)c1	mHTT-CaM PPI inh 99
CC(=O)N1CCC2(CC1)N=C(c1ccccc1O)CC(c1ccc(Cl)cc1)N2 (stereo not drawn)	none
CCCNC(=O)N1CCC2(CC1)c1cccn1-c1ccc(C)cc1N2CC	mHTT-CaM PPI inh 100.3
Cc1ccnc(Nc2ccc(N3CCN(C(=O)c4cnccn4)CC3)nn2)c1	mHTT-CaM PPI inh 90.4
COc1cc(C=CC(=O)NCCc2cc3c(OC)ccc(OC)c3[nH]c2=O)cc(OC)c1OC	none
CCCNC(=O)C12CCC(C)(C(=O)C1)C2(C)C (stereo not drawn)	none
COc1ccc(C2=NN(CN3C(=O)C(=O)c4ccccc43)C(c3ccccc3Cl)C2)cc1 (stereo not drawn)	mHTT-CaM PPI inh 76
CCC(=O)N1CCN(c2ccc([N+](=O)[O-])c(NC3CC3)c2)CC1	none
Cc1ccc(C2=NN(C(=O)c3ccccc3Cl)C(O)(C(F)(F)F)C2)cc1 (stereo not drawn)	none
CC1CCC2(CC1)C(C#N)=C(SCC(=O)Nc1ccc(Br)cc1)NC(=O)C2C#N (stereo not drawn)	none
Cc1cc(C)n(-c2ccc(SCc3ccccc3Cl)nn2)n1	none
O=C(c1ccccn1)N1CCC(n2nc(-c3ccsc3)ccc2=O)CC1	none
Cn1nc(-c2ccc(-c3ccnc(=S)[nH]3)s2)cc1C(F)(F)F	none (no result: mHTT-CaM PPI inh)
Cc1[nH]nc2nc(SCC(=O)NCc3ccco3)n(-c3cccc(Cl)c3)c(=N)c12	mHTT-CaM PPI inh 50
CC(=O)N1CCc2[nH]c3ccc(C(=O)NCc4ccc(F)cc4)cc3c2C1	mHTT-CaM PPI inh 72.0
C=CCc1cc(OC)ccc1OCC(O)CN1CCN(c2ccccc2F)CC1 (stereo not drawn)	none
CN(C)CC(O)COc1ccc(C(C)(C)CC(C)(C)C)cc1 (stereo not drawn)	mHTT-CaM PPI inh 99
N#CC1=C(N)Oc2nc[nH]c(=O)c2C1c1ccoc1 (stereo not drawn)	none (no result: Pf apPOL block)
CSc1ccc(CN2CCN(S(=O)(=O)c3ccccc3[N+](=O)[O-])CC2)cc1	none
COc1ccc(NC(=O)CCCn2c(=O)c3sccc3n(Cc3ccccc3C#N)c2=O)cc1	none
CC(CCC(=O)O)C1CCC2C3CC(O)C4CC(O)CCC4(C)C3CCC12C (stereo not drawn)	none
Cc1cccc(/C=C2\SC(=Nc3ccccc3)NC2=O)n1	none
OCCCn1c(-c2ccc(I)cc2)csc1=Nc1ccccc1	mHTT-CaM PPI inh 70
Cc1ccc(C(=O)N2CCC(CC(=O)NCCc3c[nH]c4ccc(Cl)cc34)CC2)cc1	none
Cc1ccc(C)n1-c1ccc(C(=O)ON2C(=O)CCC2=O)cc1	Pf apPOL block 82 (no result: mHTT-CaM PPI inh)
COc1ccc(CNC(=O)CN2CCN(C(=O)Nc3ccc(F)cc3)CC2=O)cc1	none
CC(C)n1cc(C2=CCN(C(=O)Nc3ccc4c(c3)OCCO4)CC2)c2cccnc21	mHTT-CaM PPI inh 60.9
COc1ccc(-c2ccc(CN3C(CC(C)C)C(=O)N(Cc4cn(Cc5ccco5)nn4)CCS3(=O)=O)cc2)cc1 (stereo not drawn)	none
O=C1C2CC=C(Cl)CC2C(=O)N1CNc1ccccc1 (stereo not drawn)	none
COc1ccc(CCS(=O)(=O)NCC2CCN(C(=O)c3cccn(C)c3=O)CC2)cc1	none
Fc1ccc(-c2noc(-c3ncn4c3COC(c3ccccc3Cl)C4)n2)cc1 (stereo not drawn)	none
COCCCNC(=O)C1CCN(Cc2ccc(C)o2)CC1	none
Cc1ccc(CN2C(=O)CCc3c(C)nc(-c4ccncc4)nc32)o1	mHTT-CaM PPI inh 71.4
COc1cc(NC(=O)CSc2nc3nc(C)c(Cc4ccccc4C)c(C)n3n2)cc(OC)c1	none
O=C(O)c1cccc2c1NC(c1ccccc1[N+](=O)[O-])C1CC=CC21 (stereo not drawn)	mHTT-CaM PPI inh 92
CC1CCCN(C(=O)c2nccnc2NC(=O)c2ccccc2)C1 (stereo not drawn)	none
NS(=O)(=O)c1ccc(Nc2nc(-c3cccnc3)cs2)cc1	none
CCc1ccc(CNC(=O)CCC(=O)N2CC3CCCN3c3ccccc32)cc1 (stereo not drawn)	mHTT-CaM PPI inh 55
CCOc1ccc(C2C(C(N)=O)=C(C)Nc3nc(-c4ccccc4Cl)nn32)cc1OC (stereo not drawn)	none
O=C(/C=C/c1ccc(-c2ccccc2[N+](=O)[O-])o1)c1ccco1	mHTT-CaM PPI inh 71
Cc1ccc(-c2ccc(SCC(=O)O)nn2)cc1	none
Cc1sc2ccn(CC(C)C)c(=O)c2c1C(=O)N1CCCC(C)C1 (stereo not drawn)	none
CCN(CC)c1ccc(Nc2nc(-c3c(C)nc4ccccn34)cs2)cc1	mHTT-CaM PPI inh 97.2, Pf apPOL block 63.5
CCN(C)C(=O)c1cc(-c2ccc(OC)cc2)on1	none
CCN(CC)c1ccc(NC(=O)c2ccc(OC)c([N+](=O)[O-])c2)cc1	mHTT-CaM PPI inh 62
Cc1cc(OC(=O)C=Cc2ccc3c(c2)OCO3)c([N+](=O)[O-])c(=O)[nH]1	mHTT-CaM PPI inh 77
COCOCCn1cc(CN2CCS(=O)(=O)N(Cc3ccc(-c4ccc(F)nc4)cc3)C(C(C)C)C2=O)nn1 (stereo not drawn)	none
COc1cc(OC)cc(C(=O)Nc2ccc(Cl)cc2C)c1	none
COc1ccc(-c2csc(Nc3ccc(O)cc3)n2)cc1OC	mHTT-CaM PPI inh 71
O=C(c1cccc([N+](=O)[O-])c1)N1CCN(c2cccc(Cl)c2Cl)CC1	mHTT-CaM PPI inh 74.3
O=C(NCc1ccccc1)C1CCN(c2cncnc2N2CCCCC2)CC1	none
O=C1CCCC2=C1C(c1cccs1)C1=C(N2)c2ccccc2C1=O (stereo not drawn)	none
CC1=NN(C(=O)c2ccc(Cl)cc2)C(O)(c2ccc(Cl)cc2)C1 (stereo not drawn)	mHTT-CaM PPI inh 67.0
Cc1cc2c(c(=O)[nH]1)C(=O)O/C2=C/c1cn[nH]c1-c1cccs1	mHTT-CaM PPI inh 64 (no result: Pf apPOL block)
COc1ccc(Cl)cc1CN1CCN(c2ccc(N3C(=O)CC(C)C3=O)cc2[N+](=O)[O-])CC1 (stereo not drawn)	mHTT-CaM PPI inh 73
Cc1cc(F)ccc1NC(=O)Cc1nc(-c2ccccn2)n[nH]1	mHTT-CaM PPI inh 99
NC(=O)C1CCN(CC(=O)N2N=C(c3ccc(F)cc3)CC2c2ccccc2)CC1 (stereo not drawn)	none
CCCCNC(=O)C1CC(=O)N(CCc2c[nH]c3ccc(Cl)cc23)C1 (stereo not drawn)	none
O=C(Nc1ccc2c(c1)OCO2)C1CC(=O)N(CCc2c[nH]c3ccc(Cl)cc23)C1 (stereo not drawn)	mHTT-CaM PPI inh 82.0
Cc1cccc(N2C(=O)/C(=C\C=C\c3ccccc3)S(=O)(=O)C2c2cccc([N+](=O)[O-])c2)c1 (stereo not drawn)	none
COc1ccc(Br)cc1C=C1Oc2cc(OC(C)C(=O)O)ccc2C1=O (stereo not drawn)	none
CCN(Cc1ccccc1)C(=O)CN(C)S(=O)(=O)c1ccc2[nH]c3c(c2c1)CCCC3	mHTT-CaM PPI inh 65
O=C(Nc1ccccc1)Nc1nnc(-c2ccc3c(c2)OCO3)s1	none
CCCNC(=O)N1CCC2(CC1)Nc1cc(F)ccc1-n1cccc12	none
NS(=O)(=O)c1ccc(NC(=O)CC(CC(=O)O)c2ccccc2)cc1 (stereo not drawn)	none (no result: mHTT-CaM PPI inh)
CN(C)/C=C1\C(=O)N(c2nc3ccccc3s2)N=C1c1ccccc1	none
COc1cc(OC)c(OC)cc1C=C1Oc2c(ccc3c2CN(CCN2CCOCC2)CO3)C1=O	none
CC(C)C(C(=O)O)N1C(=O)C(=Cc2ccccc2)SC1=S (stereo not drawn)	none
